Compounds without any hit were thinned out: in the full panel of roughly 83,000, 20% have a hit.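 Plates (96-well) were seeded with cells, treated with compound at one concentration, and incubated for 48 hours before percent growth was determined.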 Values without a mark were called inactive. Activity calls are given as the source filed them. How the source made its calls: active means growth percent below 10; inactive means the rest.
Tests used:
Test in all cases: NCI-60 one-dose screen, 48 h (100 = growth as untreated, 0 = no growth, -100 = all killed)
Details in all cases: 10 µM unless noted
HCT-15 colon = system: HCT-15 colon
HT29 colon = system: HT29 colon
SNB-75 CNS = system: SNB-75 CNS
SNB-19 CNS = system: SNB-19 CNS
U251 CNS = system: U251 CNS
PC-3 prostate = system: PC-3 prostate
SK-MEL-5 melanoma = system: SK-MEL-5 melanoma
UACC-62 melanoma = system: UACC-62 melanoma
LOX IMVI melanoma = system: LOX IMVI melanoma
SK-MEL-28 melanoma = system: SK-MEL-28 melanoma
SK-MEL-2 melanoma = system: SK-MEL-2 melanoma
EKVX NSCLC = system: EKVX NSCLC
SN12C renal = system: SN12C renal
UO-31 renal = system: UO-31 renal
ACHN renal = system: ACHN renal
CAKI-1 renal = system: CAKI-1 renal
A498 renal = system: A498 renal
CCRF-CEM leukemia = system: CCRF-CEM leukemia
MOLT-4 leukemia = system: MOLT-4 leukemia
TK-10 renal = system: TK-10 renal

Row | SMILES | growth (HCT-15 colon) | growth (HT29 colon) | growth (SNB-75 CNS) | growth (SNB-19 CNS) | growth (U251 CNS) | growth (PC-3 prostate) | growth (SK-MEL-5 melanoma) | growth (UACC-62 melanoma) | growth (LOX IMVI melanoma) | growth (SK-MEL-28 melanoma) | growth (SK-MEL-2 melanoma) | growth (EKVX NSCLC) | growth (SN12C renal) | growth (UO-31 renal) | growth (ACHN renal) | growth (CAKI-1 renal) | growth (A498 renal) | growth (CCRF-CEM leukemia) | growth (MOLT-4 leukemia) | growth (TK-10 renal)
1 | COc1ccc2[nH]c(O)c(N=Nc3nc(-c4ccc(C#N)cc4)cs3)c2c1 | 68% | 79.1% | -3.1% (active) | 77.2% | 15.2% | 85.7% | 53.7% | 72.7% | 37.6% | 68.9% | 95.8% | 63.9% | 20.3% | 18.3% | 22.2% | 35.4% | 13.2% | 86.4% | 84.2% | –
2 | C#CCCCNCCNc1ccnc2cc(Cl)ccc12 | 43.5% | 25.7% | 100% | 101% | 84.3% | 73.1% | 45.9% | 73.5% | 40.1% | 79% | 98.1% | 70.3% | 74.2% | – | 87.7% | 44.5% | 108% | 77.6% | 65.1% | 82.9%
3 | COC(=O)c1cc(C(C)=O)n2c3ccccc3c3ccccc3c12 | 71.3% | 92.6% | -12.2% (active) | 42.9% | 80.6% | 56.5% | 21.9% | 67% | 64.7% | 92.4% | 99.2% | 69.5% | 75.6% | – | 36.4% | 44.5% | 121% | 85.2% | 73.3% | 74.3%
4 | CCCSc1nnc(-c2c(C)nc3sccn23)o1 | 65.8% | 101% | 91.5% | 81.2% | 87.5% | 86.6% | 81.6% | 69.1% | 88.9% | 106% | 104% | 66.8% | 87.1% | 69.9% | – | 79.4% | 92.3% | 86.3% | 94.4% | –
5 | Cn1cc(-c2cc(N)n3nc(-c4c[nH]c5ccc(F)cc45)cc3n2)c2cc(Br)cnc21 | -11.7% (active) | 25.8% | 134% | 98.3% | 22.4% | 53.8% | 78.8% | 73.7% | -56.8% (active) | 80% | 87.3% | 65.5% | 69.3% | – | 39.5% | 46% | 109% | -42.9% (active) | -10.4% (active) | 90.9%
6 | N#Cc1c(-c2ccc(F)cc2)nc(SCc2ccc(F)cc2)nc1N1CCNCC1 | -42.8% (active) | -79.1% (active) | 19.3% | 49.6% | -95.5% (active) | 11.3% | -67.4% (active) | -91.6% (active) | -100% (active) | -97.6% (active) | -73% (active) | 1.29% (active) | -58.6% (active) | – | -79% (active) | -80.1% (active) | 96.5% | 4.49% (active) | 7.79% (active) | -25% (active)
7 | Cc1ccccc1Nc1nnc(-c2c[nH]c3ccccc23)o1 | 16.8% | 2.95% (active) | 26% | 41% | 11.8% | 37.6% | -17% (active) | 28.4% | 29.1% | 61.3% | -10.8% (active) | 20.1% | 33.8% | 33.8% | 39.5% | 29.4% | 101% | 10.5% | 9.88% (active) | –
8 | COc1ccc(C(=O)C[n+]2cccc3c4ccccc4ccc32)cc1 | 87.5% | 20.4% | 82.1% | 31.4% | 28.2% | 27.5% | -31.4% (active) | 55.7% | 46.1% | 67% | 56.3% | 43.2% | 17.4% | – | 79% | 79% | 102% | 52.5% | 32% | 73.6%
9 | Cc1ccc(C(C(=O)NC2CCCCC2)N(Cc2ccccc2Cl)C(=O)c2ccc(CN3CCOCC3)o2)o1 (stereo not drawn) | 98.3% | 95.4% | 80.2% | 85.6% | 103% | 78.5% | 83.4% | 66.2% | 87% | 114% | 92.8% | 89% | 95% | – | 104% | 72.4% | 119% | 86.8% | 70.3% | 101%
10 | O=C1CC(c2ccc(I)cc2)OC2C=Cc3ccccc3C12 (stereo not drawn) | 94.9% | 90.7% | 111% | 101% | 99.5% | 101% | 104% | 78.9% | 99.6% | 116% | 98.8% | 82.9% | – | 85.8% | 109% | 91.7% | 119% | 94.4% | 96% | 139%
11 | O=C(CSc1nnc(-c2ccc(-c3nc4ccc(Cl)cc4[nH]3)cc2)o1)Nc1ccccc1 | 25.2% | 41% | -16.8% (active) | -42.4% (active) | -79.2% (active) | -13.6% (active) | 13.2% | 7.34% (active) | -65.6% (active) | -89.2% (active) | 54.5% | 21.1% | 4.03% (active) | – | -56.4% (active) | -33.5% (active) | 130% | 41.5% | 10.7% | 114%
12 | COc1cc(C2CC(c3ccc(Cl)cc3)=Nc3c(N)nc(N)nc3N2)ccc1Oc1nc(Nc2ccc(F)cc2)nc(N(C)C)n1 (stereo not drawn) | 25.1% | 14.3% | 33.7% | 47.7% | 45% | 21.9% | 17.9% | 84.4% | 16% | 75.6% | 64.1% | 49.6% | 55.6% | – | 62.3% | 35.3% | 59.5% | 47% | -8.16% (active) | 72.1%
13 | Cc1ccc(S(=O)(=O)Nc2ccc(-c3ccc4c(c3)NC(=O)/C4=C\c3ccc[nH]3)cc2)cc1 | 68.7% | 78.5% | 96.1% | 95.1% | 77.3% | 80.1% | 99.1% | 89.8% | 91.7% | 95.9% | 105% | 35.7% | – | 93.9% | 93.5% | 87.3% | 112% | 62.3% | 68.1% | 98.4%
14 | O=C1Nc2cc(-c3ccc(NS(=O)(=O)c4ccc(-c5ccccc5)cc4)cc3)ccc2/C1=C/c1ccc[nH]1 | 14.6% | 0.595% (active) | 53.2% | 72.5% | 28.2% | 31.1% | 46.2% | 55% | 20.2% | 52.1% | 83.1% | 10.9% | – | 68.5% | 47.4% | 40.7% | 75.6% | 32.2% | 27.6% | –
15 | N#CC1=C(c2cccs2)Nc2c(c(-c3ccccc3)nn2-c2ccccc2)C12C(=O)Nc1ccccc12 (stereo not drawn) | 11.9% | 6.67% (active) | 60.5% | 25.4% | 11.6% | 6.98% (active) | 23.9% | 48.5% | 61.6% | 15.2% | 90.1% | 14.8% | – | 18.2% | -26.9% (active) | 63.4% | -14.9% (active) | 6.02% (active) | 15% | 18.1%

Reference: PubChem BioAssay (NCI)
